The campaign covered roughly 300,000 compounds. About 2,400 (0.8%) were called active.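 Rule for the calls: active = Every replicate reaches about 75%, or at least half do and their mean reaches it too (limit read from the data); inconclusive = At least half of replicates reach the limit but their mean does not; inactive = Under half of replicates reach the limit.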 The full list was thinned out, with actives kept by preference.

The test can be described thus: INS-1E beta cell survival under cytokines – luminescence, primary screen (AID 435005).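 Note: 0% = cytokine-treated negative control wells and 100% = positive control rescue; higher means more ATP so stronger rescue from cytokine killing.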 Particulars: INS-1E cytokine-induced death, ATP luminescence, 48 h; stronger effect = higher value; percent of positive-control rescue, neutral wells zero; concentration not given here.
Consider `COc1cc(/C=C/C(=O)OCC(=O)NCCCc2ccccc2)ccc1O`, for which the protection from apoptosis was -1.98% (inactive).

Regarding `COc1ccc(S(=O)(=O)N(C)C[C@@H]2Oc3ccc(NS(=O)(=O)c4cn(C)cn4)cc3C(=O)N([C@@H](C)CO)C[C@@H]2C)cc1`, the protection from apoptosis was -2.08% (inactive).

For the molecule `C[C@H](CO)N1C[C@H](C)[C@@H](CN(C)C(=O)NC2CCCCC2)Oc2ccc(NC(=O)c3ccncc3)cc2C1=O`, the protection from apoptosis was -8.1% (inactive).

Consider `Cc1ccc(OCc2cc(C(=O)N(C)CCc3ccccc3)no2)cc1C`, for which the protection from apoptosis was -0.126% (inactive).

Regarding `Cc1ccc(S(=O)(=O)N2CCN(C(=O)CN3C(=O)NC(C)(c4ccc(Cl)cc4)C3=O)CC2)c(C)c1` (stereo not drawn), the protection from apoptosis was 0.524% (inactive).

`O=C(CSc1nnc(N2CCOCC2)n1-c1cccc(F)c1)N1CCN(c2ccccn2)CC1`: the protection from apoptosis was -0.686% (inactive).

`CN(C)CCNC(=O)c1[nH]nc2c1CCc1ccccc1-2`: the protection from apoptosis is -8.17% (inactive).

Turning to `CC(C)CC1NC(=O)c2cc(Cl)ccc2-n2c1nc1ccccc1c2=O` (stereo not drawn), the protection from apoptosis was -3.6% (inactive).

For the molecule `CCOC(=O)Cn1c(-c2cccnc2Cl)nc2ccccc21`, the protection from apoptosis was -2.69% (inactive).

As to `CCc1cccc(CC)c1NC(=S)Nc1ccc2cn[nH]c2c1`, the protection from apoptosis is -5.93% (inactive).

`C=CC(COCc1ccccc1)N(CC(=O)OC)S(=O)(=O)c1cc(Br)ccc1OC` (stereo not drawn): the protection from apoptosis is 1.07% (inactive).

In the case of `CCn1ccnc1CN(C)C(=O)c1cc(COc2ccc(-n3cncn3)cc2)on1`, the protection from apoptosis is -3.2% (inactive).

For the molecule `O=C(/C=C/c1ccc([N+](=O)[O-])o1)NNC(=O)c1ccc(F)cc1`, the protection from apoptosis is 93.8% (active).

As for `Cc1nnc(N/N=C/c2ccccn2)[nH]c1=O`, the protection from apoptosis is 109% (active).

On to `O=S(=O)(c1ccc(SCc2ccccc2)nc1)N1CCCCCC1`, for which the protection from apoptosis is -5.69% (inactive).

In the case of `CCOC(=O)/C(=C\c1ccc([N+](=O)[O-])cc1)C(=O)c1cc(C(C)=O)c(Nc2ccccc2)s1`, the protection from apoptosis is 107% (active).

As for `O=[N+]([O-])/C=C/c1ccc2c(ccn2Cc2ccccc2)c1`, the protection from apoptosis is 102% (active).

`Oc1ccccc1/C=N/n1c(-c2cccs2)n[nH]c1=S`: the protection from apoptosis is -8.28% (inactive).

In the case of `CC1CCCCC1NC(=O)COc1ccc(C#N)cc1` (stereo not drawn), the protection from apoptosis is 0.693% (inactive).

For the molecule `CCN(C[C@H]1N[C@@](CC)(C(=O)OC)[C@H]2C(=O)N(Cc3ccccc3)C(=O)[C@@H]12)S(=O)(=O)c1ccccc1`, the protection from apoptosis was -2.88% (inactive).

Regarding `C/C(=N\NC(=O)Cc1ccc(F)cc1)c1ccc(F)cc1`, the protection from apoptosis is -1.1% (inactive).

`CCCCCCSc1ccc([C@@H]2[C@H]3C(=O)N(CC)C(=O)[C@H]3[C@]3(C(=O)OC)CCCCN23)cc1`: the protection from apoptosis was 2.19% (inactive).

On to `CN(c1ccccc1)S(=O)(=O)c1ccc(C(=O)N2CCN(c3ccccc3Cl)CC2)cc1`, for which the protection from apoptosis is 3.55% (inactive).

Turning to `COc1ccc(CCNC(=O)COC(=O)Cc2ccccc2F)cc1`, the protection from apoptosis was -2.5% (inactive).

Regarding `CC[C@H]1CN2CCc3cc(OC)c(OC)cc3[C@@H]2C[C@@H]1C[C@H]1NCCc2cc(OC)c(OC)cc21`, the protection from apoptosis is 81.8% (active).

With `CNS(=O)(=O)c1ccc(C(=O)NCC(=O)NCCc2ccc3c(c2)OCCO3)cc1`, the protection from apoptosis was -2.22% (inactive).

Take `CCCc1ccc(-c2csc(NC(=O)Cc3cccs3)n2)cc1`: the protection from apoptosis is 6.06% (inactive).

For the molecule `COc1cnc(-c2ccccn2)nc1Oc1ccc(C(C)(C)C)cc1`, the protection from apoptosis is 97.3% (active).

Turning to `COc1ccc(NS(=O)(=O)c2cc(NC(=O)c3ccc(S(=O)(=O)N(C)C)cc3)ccc2N2CCOCC2)cc1`, the protection from apoptosis is 5.26% (inactive).

For the molecule `COc1cc(/C=N/Nc2nc3ccccc3s2)ccc1O`, the protection from apoptosis was -9.44% (inactive).

Regarding `COc1cc(Cl)c(C)cc1NC(=O)CSc1nnc(CN2CCCC2)o1`, the protection from apoptosis was 2.22% (inactive).

`COc1ccccc1OCCNc1cc(N2CCOCC2)ccc1[N+](=O)[O-]`: the protection from apoptosis is -8.92% (inactive).

Consider `CC1Cc2ccccc2N1C(=O)CSc1nc2ccccc2o1` (stereo not drawn), for which the protection from apoptosis was 104% (active).

`COc1ccccc1NC(=O)COC(=O)CNC(=O)C1CCCCC1`: the protection from apoptosis was -4.98% (inactive).

Regarding `CCn1c(=O)c([N+](=O)[O-])c(NCc2ccc3c(c2)OCO3)c2ccccc21`, the protection from apoptosis was 1.81% (inactive).

With `COc1ccc(CCNC(=O)COC(=O)c2cnc(Cl)c(Cl)c2)cc1`, the protection from apoptosis was -3.76% (inactive).

Turning to `Cc1c(Cl)c([N+](=O)[O-])nn1Cc1ccc(C(=O)N/N=C\c2cc(Cl)ccc2O)o1`, the protection from apoptosis was 89.7% (active).

On to `CC(=O)N1CCCc2cc(S(=O)(=O)N3CCCC(C(=O)NCc4ccc(Cl)cc4)C3)ccc21` (stereo not drawn), for which the protection from apoptosis is 4.03% (inactive).

Turning to `CC(C)OCCCNC(=O)c1cc(Sc2ccc(F)cc2)nc2ccccc12`, the protection from apoptosis was 0.00619% (inactive).

As for `COc1ccccc1C(=O)OCC(=O)Nc1cccc(S(=O)(=O)NC2=NCCCCC2)c1`, the protection from apoptosis is -2.64% (inactive).

As to `C=CCC[C@H](Cc1ccc(F)cc1)C(=O)OC[C@H](C)NC(=O)[C@H](CC=C)CC(=O)N(CCO)Cc1ccccc1`, the protection from apoptosis was 2.93% (inactive).

In the case of `Cc1ccc(/C=C/C(=O)OCC(=O)NCc2ccc(Cl)cc2)o1`, the protection from apoptosis is 0.631% (inactive).

As for `Cc1ccc(C)c(S(=O)(=O)N2CCN(C(=O)Nc3ccccc3)CC2)c1`, the protection from apoptosis is -4.43% (inactive).

As to `CCC(CO)Oc1cc(NC(=O)c2cccc3ccccc23)c2ncn(C(C)C)c2c1` (stereo not drawn), the protection from apoptosis is 4.17% (inactive).

For the molecule `CCOC(=O)c1ccc(NC(=O)c2cccnc2)cc1`, the protection from apoptosis is 112% (active).

Regarding `NS(=O)(=O)c1ccc2nc(NC(=O)C3=COCCO3)sc2c1`, the protection from apoptosis is -1.35% (inactive).

Turning to `CSc1ncc(Sc2ccccc2)c(C(=O)O)n1`, the protection from apoptosis was -2.15% (inactive).

As to `CCOC(=O)c1cnc(-c2ccccc2)nc1Oc1ccc(C)cc1`, the protection from apoptosis is -3.84% (inactive).

With `O=C1N[C@H](Cc2c[nH]c3ccccc23)COC(=O)[C@H](Cc2ccc(F)cc2)C/C=C\C[C@H]1CC(=O)N(CCO)Cc1ccccc1`, the protection from apoptosis was -0.37% (inactive).

Regarding `CCOC(=O)c1ccc(-c2ccc(C(=O)Nc3cccnc3)o2)cc1`, the protection from apoptosis is 3.72% (inactive).

As to `O=C(COC(=O)c1cccnc1Cl)NC12CC3CC(CC(C3)C1)C2`, the protection from apoptosis is -1.6% (inactive).

For the molecule `FC(F)(F)c1nc2ccccc2nc1N/N=C/c1ccc(Cl)cc1`, the protection from apoptosis is 7.12% (inactive).

Consider `O=S(=O)(O)Oc1c[nH]c2ccccc12`, for which the protection from apoptosis was 95.8% (active).

Consider `Cc1cccc(NC(=S)Nc2ccc3cn[nH]c3c2)c1`, for which the protection from apoptosis is 124% (active).

Consider `CC(C)(C)OC(=O)NNc1c2ccccc2nc2ccccc12`, for which the protection from apoptosis is 24.9% (inactive).

Turning to `COc1ccccc1NC(=O)CCCc1c[nH]c2ccccc12`, the protection from apoptosis was 6.21% (inactive).

As to `Cc1ccc(-n2nc3cc(C)c(NC(=O)c4cccnc4)cc3n2)cc1`, the protection from apoptosis is -1.41% (inactive).

Turning to `COc1cc(NC(=O)COC(=O)c2cc(S(=O)(=O)N3CCOCC3)ccc2F)cc(OC)c1`, the protection from apoptosis was -2.85% (inactive).

Turning to `Cc1ccc(-c2nn(-c3ccccc3)cc2C(=O)Nc2cccc(S(=O)(=O)N3CCOCC3)c2)cc1`, the protection from apoptosis is 1.74% (inactive).

On to `COc1cccc(/C=N/NC(=O)c2[nH]nc3c2CCc2ccccc2-3)c1O`, for which the protection from apoptosis was 82.2% (active).

On to `COc1ccc2nc3n(c(=O)c2c1)-c1ccc(Cl)cc1C(=O)NC3Cc1ccccc1` (stereo not drawn), for which the protection from apoptosis is 5.15% (inactive).

`Cn1nccc1C(=O)NC1CCCc2c1cnn2-c1ccc(F)cc1F` (stereo not drawn): the protection from apoptosis is 132% (active).

For `C/C(N)=C(/C#N)C(=O)COC(=O)c1cc(-c2cccc(Br)c2)nc2ccccc12`, the protection from apoptosis is -5.26% (inactive).

Regarding `COc1cc2nc(Cl)nc(NCCO)c2cc1OC`, the protection from apoptosis was -1.61% (inactive).

For the molecule `CC(NC(=O)COC(=O)c1ccc2ccccc2n1)c1ccccc1` (stereo not drawn), the protection from apoptosis was -4.86% (inactive).

Take `Nc1nonc1-n1nnc(C(=O)N/N=C/c2cc(Br)ccc2O)c1CSC1=NCCS1`: the protection from apoptosis was 86.6% (active).

As for `COc1ccccc1/C=N/Nc1nc(C)c(C(C)=O)s1`, the protection from apoptosis was 1.33% (inactive).

As to `COC(=O)[C@]1(Cc2ccccc2)N[C@H](CN(C)S(=O)(=O)c2ccc(F)cc2)[C@@H]2C(=O)N(Cc3ccccc3)C(=O)[C@@H]21`, the protection from apoptosis is 10.3% (inactive).

Turning to `C[C@H]1COC(=O)[C@H](CC(=O)OC(C)(C)C)C/C=C\C[C@@H](CC(=O)N[C@H](CO)Cc2ccccc2)C(=O)N1`, the protection from apoptosis was 0.417% (inactive).

`c1ccc2cc(CCCc3cc4ccccc4cn3)ncc2c1`: the protection from apoptosis is -10.4% (inactive).

For the molecule `CCCCN(C(=O)C1=NN(c2cc(C)ccc2C)C(=O)CC1)c1c(N)n(CCC)c(=O)[nH]c1=O`, the protection from apoptosis is 1.47% (inactive).

For `Clc1ccc(CN2CCN(/N=C/c3cccnc3)CC2)cc1`, the protection from apoptosis is -0.218% (inactive).

For the molecule `COc1cc(NC(=O)c2[nH]cnc2C(N)=O)cc(C(=O)Nc2cccc(C(F)(F)F)c2)c1`, the protection from apoptosis is 114% (active).

Regarding `COc1ccccc1/C=N\Nc1cc(C)nc(-n2nc(C)cc2C)n1`, the protection from apoptosis is 85.5% (active).

Regarding `C[C@@H]1CN([C@@H](C)CO)C(=O)c2cc(NC(=O)C3CC3)ccc2O[C@H]1CN(C)C`, the protection from apoptosis is 0.593% (inactive).

For the molecule `Cc1ccc(C(=O)NCCNC(=O)c2cnccn2)cc1`, the protection from apoptosis is -7.48% (inactive).

For `Cc1ccc(S(=O)(=O)NC(=O)Nc2nc(-c3ccc(F)c(F)c3)cs2)cc1`, the protection from apoptosis is -25.4% (inactive).

In the case of `Cc1ccc(NC(=O)OCc2cncs2)cc1`, the protection from apoptosis is -4.61% (inactive).

`O=C(N[C@@H]1C/C=C\C[C@@H](CC(=O)N(CCO)Cc2ccccc2)C(=O)N[C@H](Cc2ccccc2)COC1=O)OCC1c2ccccc2-c2ccccc21`: the protection from apoptosis was 50.5% (inactive).

For `COc1cccc(CC(=O)Nc2nc(-c3ccc(OC)c(OC)c3)cs2)c1`, the protection from apoptosis is -4.99% (inactive).

For the molecule `CCc1ccc(OCC2c3cc(OC)c(OC)cc3CCN2C(C)=O)cc1` (stereo not drawn), the protection from apoptosis was -2.37% (inactive).

For the molecule `CCOc1ccc(NC(=O)c2ccccc2NS(C)(=O)=O)cc1`, the protection from apoptosis was 0.287% (inactive).

In the case of `NC(=O)CSc1c[nH]c2ccccc12`, the protection from apoptosis was 0.633% (inactive).

Regarding `CC(=O)c1c(C)oc2ccc(NS(=O)(=O)c3ccccc3)cc12`, the protection from apoptosis was -0.111% (inactive).

As to `CCc1ccc(-n2c(SCc3cc(=O)n4cc(Br)ccc4n3)nc3[nH]ncc3c2=O)cc1`, the protection from apoptosis was 16.3% (inactive).

With `O=C(Nc1ccccc1Cl)/C(Cl)=C(\Cl)S(=O)c1ccccc1` (stereo not drawn), the protection from apoptosis was 123% (active).

On to `CCn1nnc2cc(C(=O)Nc3ccc(C(=O)OC(C)C)cc3)ccc21`, for which the protection from apoptosis is 1.63% (inactive).

In the case of `Cc1[nH]n(-c2ccc([N+](=O)[O-])cc2)c(=O)c1C=NCCN1CCN(C(=O)c2ccccc2F)CC1`, the protection from apoptosis was 48.6% (inactive).

The record behind these values is PubChem BioAssay AID435005 (Broad Institute, 2010).
